# From PubChem BioAssay AID1671448 (Corson Lab, School of Medicine, Indiana University, 2021)
# About 660 (3.3%) of roughly 20,000 compounds were called active. This is one part of a sample in which actives are shown more often than they occur.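 How the source made its calls: active means enzyme reaction rate more than 3 SD below the solvent-only control wells on the same plate; inactive means the rest.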
# Target: Ferrochelatase, mitochondrial (Homo sapiens) (UniProt P22830)
# Assay: FECH heme synthesis enzyme blockers – biochemical, purified FECH, Ni-mesoporphyrin absorbance, primary screen (AID 1671448)
# Conditions: Ni-mesoporphyrin absorbance 550 nm, screened at 10 µM (by protocol)
# Chain of Ferrochelatase, mitochondrial (Homo sapiens) (P22830 whole entry, looked up): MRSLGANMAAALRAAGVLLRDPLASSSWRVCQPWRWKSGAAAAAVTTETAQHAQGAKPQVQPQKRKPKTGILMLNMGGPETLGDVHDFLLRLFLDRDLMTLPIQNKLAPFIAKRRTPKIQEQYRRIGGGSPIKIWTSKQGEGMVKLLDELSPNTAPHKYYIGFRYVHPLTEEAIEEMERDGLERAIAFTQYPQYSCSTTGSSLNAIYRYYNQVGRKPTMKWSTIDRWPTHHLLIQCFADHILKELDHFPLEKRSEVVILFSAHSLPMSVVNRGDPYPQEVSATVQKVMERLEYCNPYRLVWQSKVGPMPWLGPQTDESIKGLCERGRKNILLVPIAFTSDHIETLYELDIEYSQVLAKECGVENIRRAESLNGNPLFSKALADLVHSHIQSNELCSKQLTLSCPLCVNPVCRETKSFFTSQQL
row,Compound,outcome
1,Cc1cc(NC(=O)c2ccc(C(C)(C)C)cc2)n(-c2ncnc3c2cnn3-c2ccc(Cl)cc2)n1,inactive
2,CNS(=O)(=O)c1ccc(C2NCCc3[nH]cnc32)cc1 (stereo not given),inactive
3,O=C1NC(c2cccnc2)(C2CCNCC2)C(=O)N1Cc1ccccc1F (stereo not given),inactive
4,Cc1cc(C)c(CN2CCN(Cc3ccccc3Cl)S2(=O)=O)c(C)c1,inactive
5,CCCC(=O)NC1CC(=O)N(c2ccc(OCC)cc2)C1 (stereo not given),inactive
6,COCc1nc2cccnc2n1C1CCN(S(=O)(=O)c2ccc(C)c(C)c2)CC1,inactive
7,CC(c1cccs1)N(C)Cc1cnc(-c2ccco2)nc1 (stereo not given),inactive
8,CCCc1cc(=O)n2[nH]c(CNc3ccc(C)cc3C)nc2n1,inactive
9,COc1ccc(-c2cc3n(n2)CCC(=O)N3Cc2ccc(C(=O)NCCN3CCCC3)cc2)cc1,inactive
10,Nc1ccc(S(=O)(=O)Nc2cccc(Cl)c2)cc1S(N)(=O)=O,active
11,CC(C)c1c(-c2ccccc2)ncn1CC(=O)N1CCNCC1,inactive
12,O=C(C1CCCN(C2CCN(Cc3cccnc3)CC2)C1)N1CC=CC1 (stereo not given),inactive
13,C=CCOc1c(Cl)cc(C(=O)NCCc2cnc[nH]2)cc1Cl,inactive
14,NC(=O)c1cccc(CC2CCN(C(=O)c3cnn4cccnc34)C2)c1 (stereo not given),inactive
15,CCC1=C(c2ccc(OC)cc2)S(=O)(=O)N(CC(=O)Nc2cccc(Cl)c2)C1=O,inactive
16,COc1ccc(CNc2nc3nc(CNc4ccc(C)c(Cl)c4)cc(=O)n3[nH]2)cc1,inactive
17,Cn1c(=O)n(CC(=O)NCc2cccs2)c(=O)c2cnc(-c3ccccc3)nc21,inactive
18,CCOc1ccc(NC(=O)Nc2c(C)nc3nc(C4CC4)[nH]n3c2=O)cc1,inactive
19,CC(C)NC(=O)C1CCC(Cn2c(=O)c3sccc3n(CC(=O)NCc3ccco3)c2=O)CC1 (stereo not given),inactive
20,COCCN1CCCC(O)(CN2CCN(c3nc4ccccc4o3)CC2)C1=O (stereo not given),inactive
21,Cc1ccc(-c2cc(N3CCN(S(=O)(=O)c4ccccc4)CC3)ncn2)cc1,inactive
22,Cc1ccc(-c2ccnc(-c3ccc(CCC(=O)O)cc3)n2)c(C)n1,inactive
23,Cn1nc(-c2ccccc2)c(-c2ccccc2)c(C(=O)Nc2ccc(S(N)(=O)=O)cc2)c1=O,inactive
24,Cc1ccc(-c2cc(Nc3ccc(C(N)=O)cc3)nc(C)n2)cc1,inactive
25,COC(=O)c1ccc(NC(=O)CN2CCN(Cc3ccc(C)cc3)S2(=O)=O)cc1,inactive
26,CCc1cc(Sc2ccc(NC(=O)Cc3cccs3)cc2)n2ncnc2n1,inactive
27,CCn1c(=O)n(-c2ccc(C)c(C)c2)c2nc(-c3ccc(F)cc3F)nc(C(N)=O)c21,inactive

row,Compound,outcome
1,O=C(O)CSc1nnc(C2CCCNC2)n1-c1cccc(Cl)c1 (stereo not given),inactive
2,Cc1ccc(S(=O)(=O)N2CCN(c3cc(-c4cccc(F)c4)ncn3)CC2)cc1C,inactive
3,Cc1nc2nc(-c3ccccc3)nn2c(Sc2ccccc2NC(=O)c2ccc(Cl)cc2)c1C,inactive
4,Cc1nnc(SCC(=O)N2CCC(C(O)C(C)C)CC2)s1 (stereo not given),inactive
5,COc1ccccc1-c1cc2n(C)c(C)c(CCC(=O)Nc3ccccc3F)c(=O)n2n1,inactive
6,COc1cccc(CN2CC(=O)N(Cc3cccc(C(F)(F)F)c3)c3ccccc3S2(=O)=O)c1,inactive
7,CN(CCC1CCCCO1)C(=O)c1ccc(CSc2ncn[nH]2)o1 (stereo not given),inactive
8,CCn1c(=O)n(-c2ccc(C)c(C)c2)c2nc(-c3cccc(F)c3F)nc(C(N)=O)c21,inactive
9,CCc1cc(-c2nccn2CCCc2nn[nH]n2)on1,inactive
10,CCN(CC)c1nc(Nc2ccc(C)cc2)c2cnn(-c3ccccc3)c2n1,inactive
11,Cc1nn(C)cc1-c1c(-c2ccccc2)ncn1CCNC(=O)c1ccncc1,inactive
12,CC(NC(=O)CCc1c[nH]c2ccccc12)c1cn2ncsc2n1 (stereo not given),inactive
13,CCc1c(C)nc2ncnn2c1Sc1ccc(NC(=O)Nc2cccc(C)c2C)cc1,inactive
14,O=C(CCn1nnc2ccccc21)N1CCCC(c2ccn[nH]2)C1 (stereo not given),inactive
15,c1cc(CN2CCOCC2)cc(-c2ccc(NC3CCCC3)nn2)c1,active
16,CCOc1ccc(N(Cc2nc3nc(C)cc(C)n3n2)C(=O)c2ccco2)cc1,inactive
17,CCOc1c(N2CCc3ccccc3C2)c(=O)c1=O,inactive
18,CN1CCC(Cc2noc(CCc3nc4cccnc4n3C)n2)CC1,inactive
19,O=C(CN1CCN(Cc2ccccc2Cl)S1(=O)=O)Nc1ccccc1Cl,inactive
20,CCOc1ccc(-c2nc(Cn3c(=O)c4cnc(-c5ccc(OC)cc5)nc4n(C)c3=O)c(C)o2)cc1,inactive
21,CCc1nc(C)sc1CNC(=O)[C@H](N)CC(C)C,inactive
22,Cc1cc2nc(COc3ccc(Cl)cc3NC(=O)COc3ccccc3C)cc(=O)n2o1,inactive
23,COc1ccc(CNc2nc3nc(CN4CCN(c5ccccc5OC)CC4)cc(=O)n3[nH]2)cc1,active
24,CCOC(=O)Cn1c(=O)n(-c2ccc(F)cc2)c2nc(-c3cccs3)nc(C(N)=O)c21,inactive
25,O=C(Nc1nc2n(n1)C(c1ccccc1Cl)C=C(c1ccccc1)N2)c1ccccc1F (stereo not given),active
26,Cc1cc(C)cc(C(=O)NCCn2c(-c3ccccc3)nc3cccnc32)c1,inactive
27,COc1ccccc1C(=O)Nc1nc2n(n1)C(c1ccc(F)cc1)C=C(c1ccccc1)N2 (stereo not given),active

row,Compound,outcome
1,COc1ccc(Nc2cc(C)nc(Nc3ccc(NC(=O)c4ccc(C)cc4)cc3)n2)cc1,inactive
2,CC1CNC(=O)CCN1Cc1ccc2cccc(Cl)c2n1 (stereo not given),inactive
3,O=C(NCc1ccccn1)C1CCN(c2ccc(-c3ccc(Br)s3)nn2)CC1,inactive
4,CCCc1cc(NCc2ccc(OC)cc2)n2nc(-c3cccnc3)nc2n1,inactive
5,Cc1cccc(CN2CCCN(CC(=O)Nc3ccc(Cl)cc3)S2(=O)=O)c1,inactive
6,O=C(Nc1nc2n(n1)C(c1c(F)cccc1Cl)C=C(c1ccccc1)N2)c1ccc(F)cc1 (stereo not given),inactive
7,CCOc1cc(-c2c(-c3ccccc3)ncn2Cc2c(C)n[nH]c2C)ccc1OC,inactive
8,Cc1ccccc1CN1CCN(CC(=O)Nc2cccc(Cl)c2C)S1(=O)=O,active
9,Cc1cc(C)n(CCNC(=O)c2cc(-c3ccccc3)n[nH]2)c(=O)n1,inactive
10,COc1ccc(CNc2nc3nc(CNc4ccc(C)cc4)cc(=O)n3[nH]2)cc1,inactive
11,Cc1cccc(C(C(=O)NC2CCN(S(C)(=O)=O)CC2)N(C)C)c1 (stereo not given),inactive
12,Cn1c(=O)n(Cc2ccc(F)cc2Cl)c(=O)c2cnc(-c3cccnc3)nc21,inactive
13,Cc1cccc(Cn2c(=O)c3cnc(-c4ccncc4)nc3n(C)c2=O)c1,inactive
14,O=S(=O)(NCCn1c(-c2ccccc2)nc2cccnc21)c1ccc(C2CCCCC2)cc1,inactive
15,CCOC1CCN(Cc2cc3cc4c(cc3[nH]c2=O)CCC4)CC1,inactive
16,CCc1nc(C)c(C(=O)N2CCN(c3nsc4ccccc34)CC2)o1,inactive
17,C=CC[C@@H]1CC=C[C@@H](C)N1C(=O)Cc1c(C)nc(C)[nH]c1=O,inactive
18,Cc1cccc(-c2ncc(CNCCNC(=O)c3ccccc3Cl)cn2)c1,inactive
19,O=C(NCC1CCN(Cc2ccccc2F)C1)c1cc(Cl)no1 (stereo not given),inactive
20,O=C(c1csc(S(=O)(=O)NCc2ccc(F)cc2)c1)N1CCCC1,inactive
21,Cc1ccc(-c2c(-c3ccccc3)ncn2CCN2CCCC2=O)c(F)c1,inactive
22,COc1ccccc1C(=O)Nc1cc(C)nn1-c1ncnc2c1cnn2-c1ccc(C)cc1C,inactive
23,O=C(CN1CCCN(Cc2cccc(F)c2)S1(=O)=O)Nc1ccc(Br)cc1,inactive
24,CC(COc1ccccc1)NCc1nnc(-c2ccccc2)o1 (stereo not given),active
25,CC(C)(C)c1ccc(-c2nc3nc(CNc4ccccc4Cl)cc(=O)n3[nH]2)cc1,active
26,COc1cccc2c1OCCCN(C(=O)[C@@H]1Cc3ccccc3N1)C2,inactive
27,Cc1cc(C)nc(SC(C)c2n[nH]c(Cc3ccccc3)n2)n1 (stereo not given),inactive

row,Compound,outcome
1,COc1ccccc1-c1nc(Cn2c(=O)c3cnc(-c4ccc(Cl)cc4)nc3n(C)c2=O)c(C)o1,inactive
2,Cc1cc(Sc2ccc(NC(=O)Nc3ccc(F)c(Cl)c3)cc2)n2ncnc2n1,inactive
3,Cc1ccc2nc(CNC(=O)Cc3ccc4c(c3)OCO4)[nH]c2c1,inactive
4,CCOc1ccc(C(=O)N2CCN(S(=O)(=O)c3cc4c5c(c3)CCN5C(=O)CC4)CC2)cc1,inactive
5,CCOC(=O)Cn1c(=O)n(-c2ccc(C)c(C)c2)c2nc(-c3cccc(F)c3F)nc(C(N)=O)c21,inactive
6,Cc1cc(C)c(-c2c(-c3ccccc3)ncn2CCOCCO)c(C)c1,inactive
7,Cc1ccc2c(CC(=O)NCc3csc(C)n3)cc(=O)oc2c1,inactive
8,CSC(C)(C)CC(C)NCC(=O)Nc1ccccc1C (stereo not given),inactive
9,O=C(Nc1ccccc1)c1cc2n(n1)CCN(Cc1cnc[nH]1)C2,inactive
10,COCCNC(=O)Cn1c(C(=O)OC)cc2ccsc21,inactive
11,COc1ccccc1C(=O)Nc1ccccc1Sc1c(C)c(C)nc2nc(-c3ccccc3)nn12,inactive
12,Cc1nc(N2CCCCC2)ncc1C(=O)N1CCC2(CCN(C)C2)CC1,inactive
13,Cc1noc(C)c1CN(C)Cc1ccc(C2CCCO2)s1 (stereo not given),inactive
14,COC(C)(C)Cn1ccnc1-c1ccc(Oc2ncccn2)cc1,inactive
15,CCCc1c(C)nc2ncnn2c1Sc1ccc(NC(=O)C(C)(C)C)cc1,active
16,CCCc1c(C)nc2ncnn2c1Sc1ccc(NS(=O)(=O)c2cc(C)cc(C)c2C)cc1,inactive
17,COc1ccccc1NCc1nc2nc(C(C)C)cc(=O)n2[nH]1,active
18,Cc1cc(C)n(CCC(=O)N(Cc2ccccc2C)CC2CCCO2)c(=O)n1 (stereo not given),inactive
19,COc1cccc2c1OCC(CN1CCC(O)(c3ccc(C)cn3)CC1)=C2,inactive
20,O=C(O)[C@H]1C[C@@H](O)CCN1C(=O)C1(c2ccc(Cl)cc2)CC1,inactive
21,COc1ccccc1NC(=O)CN1CCN(Cc2ccccc2C)S1(=O)=O,inactive
22,CCCN(CCC)C(=O)C1CCCN(c2ncnc3c2nc2n3CCCCC2)C1 (stereo not given),inactive
23,COc1ccc(C(=O)N(Cc2nc3nc(C)cc(C)n3n2)c2ccc(F)cc2)cc1,inactive
24,CCCCN(C)c1nc(Nc2ccc(OC)cc2)c2cnn(-c3ccccc3)c2n1,active
